# Calls of active or inactive are those of the source. Unless noted, how the calls were made is not given here.
# Columns and labels:
# [1] = kinase inhibitors against Plasmodium liver-stage infection, cell-based, known kinase inhibitor set, luminescence, hepatoma host viability (AID 624392); conditions: Plasmodium liver stage in hepatoma cells, luciferase luminescence, concentration not given here; liver cell % of control: measured here: host liver cell viability; parasite % of control: stronger effect = lower value;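 further: infected cells incubated roughly two days before readout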
# [2] = modulators of glucocorticoid suppression of NF-kB, cell-based, luciferase, IL-1B stimulus, dexamethasone (AID 624486); conditions: NF-kB luciferase reporter, IL-1B + dexamethasone, luminescence; percent of negative control (+Dex): actives lie on both sides, concentration not given here; z-score: measured here: IL-1B alone, no Dex;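 on percent of negative control (+Dex): 100% = mean signal of vehicle control wells on the plate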
# [3] = kinase inhibitors altering Pseudomonas killing of worms, whole organism (AID 651566);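 further: tested at 14 µM; sign flipped so higher z means a lower ratio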; conditions: C. elegans killed by P. aeruginosa, survival ratio
# [4] = activators of macrophage pro-inflammatory response, cell-based, murine, luminescence (AID 652131); conditions: murine macrophage pro-inflammatory reporter, stronger effect = higher value
# [5] = target: Cellular tumor antigen p53 (Homo sapiens) (UniProt P04637); assay: kinase inhibitors altering GFP-p53 stability in HPV16-positive cells, imaging, known kinase inhibitor set, EGFP/DsRed ratio (AID 1053116); conditions: stronger effect = higher value; EGFP object count: measured here: GFP-p53 positive objects count;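 further: cells exposed to compounds for 24 h at 37 °C before reading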
# [6] = IRF3 reporter activation in THP-1 macrophages, cell-based, PMA-stimulated THP-1, luminescence (AID 1053176); conditions: PMA-differentiated THP-1, IRF3 reporter luminescence; stronger effect = higher value
# [7] = survival rescue of mitochondrial mutant cells in low glucose, primary screen, MELAS cybrids, Rieske KO mouse fibroblasts, CellTiter-Glo (AID 1508586;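 active means mean z-score across replicates of 1.96 or higher in either the MELAS or the Rieske mutant cell line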;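 further: z relative to plate mean and SD of compound and empty wells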)
# [8] = MELAS cybrid survival, CellTiter-Glo 48 h, stronger effect = higher value
# [9] = Rieske KO mouse fibroblast survival, CellTiter-Glo 72 h
# Chain of Cellular tumor antigen p53 (Homo sapiens) (P04637 whole entry, looked up): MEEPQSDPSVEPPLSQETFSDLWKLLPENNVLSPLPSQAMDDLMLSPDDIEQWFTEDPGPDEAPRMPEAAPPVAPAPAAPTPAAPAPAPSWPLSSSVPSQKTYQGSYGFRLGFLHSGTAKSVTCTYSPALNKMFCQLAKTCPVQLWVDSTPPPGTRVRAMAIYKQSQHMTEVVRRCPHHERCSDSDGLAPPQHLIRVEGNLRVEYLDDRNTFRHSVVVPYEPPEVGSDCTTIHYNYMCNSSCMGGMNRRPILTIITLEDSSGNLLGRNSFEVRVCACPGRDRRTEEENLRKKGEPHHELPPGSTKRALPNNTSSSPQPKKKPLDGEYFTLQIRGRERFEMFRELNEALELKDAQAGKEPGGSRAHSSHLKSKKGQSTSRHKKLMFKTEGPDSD
smiles,measurement,setting,value
c1ccc(COc2ccc(Nc3ncnc4ccc(-c5ccco5)cc34)cc2)cc1,liver cell % of control,[1],99%
same,parasite % of control,[1],71.7% (inactive)
same,percent of negative control (+Dex),[2],106% (inactive)
same,z-score,[2],1.01
same,z-score,[3],0.34 (inactive)
same,z-score,[4],-1.14 (inactive)
same,EGFP object count,[5],3
same,EGFP/DsRed ratio,[5],0.073 (inactive)
same,fraction signal,[6],0.006 (inactive)
same,z-score,[7]; [8],-0.351 (inactive)
same,z-score,[7]; [9],-0.356
O=C(Nc1n[nH]c2nc(-c3ccc(O)cc3)c(Br)cc12)C1CC1,liver cell % of control,[1],74.6%
same,parasite % of control,[1],71% (inactive)
same,percent of negative control (+Dex),[2],206% (active)
same,z-score,[2],0.485
same,z-score,[3],0.105 (inactive)
same,z-score,[4],-1.27 (inactive)
same,EGFP object count,[5],2.5
same,EGFP/DsRed ratio,[5],0.0391 (inactive)
same,fraction signal,[6],-0.013 (inactive)
same,z-score,[7]; [8],7.51 (active)
same,z-score,[7]; [9],-0.202
CNC(=O)c1ncccc1Nc1nc(Nc2cc3c(cc2OC)CCCN3C(=O)CN(C)C)nc2[nH]ccc12,liver cell % of control,[1],91.6%
same,parasite % of control,[1],670% (inactive)
same,percent of negative control (+Dex),[2],99.5% (inactive)
same,z-score,[2],0.22
same,z-score,[3],0.02 (inactive)
same,z-score,[4],0.337 (inactive)
same,EGFP object count,[5],3
same,EGFP/DsRed ratio,[5],0.0957 (inactive)
same,fraction signal,[6],-0.01 (inactive)
same,z-score,[7]; [8],6.01 (active)
same,z-score,[7]; [9],11.9
Cc1ccc(NC(=O)c2ccoc2)cc1-c1ccc(C(=O)NCC2CC2)cc1,liver cell % of control,[1],104%
same,parasite % of control,[1],120% (inactive)
same,percent of negative control (+Dex),[2],99.5% (inactive)
same,z-score,[2],0.73
same,z-score,[3],0.02 (inactive)
same,z-score,[4],-0.057 (inactive)
same,EGFP object count,[5],2
same,EGFP/DsRed ratio,[5],0.0344 (inactive)
same,fraction signal,[6],-0.016 (inactive)
same,z-score,[7]; [8],-1.06 (inactive)
same,z-score,[7]; [9],-0.276
c1cnn2ncc(-c3ccnc(NCCCN4CCOCC4)n3)c2c1,liver cell % of control,[1],91.2%
same,parasite % of control,[1],426% (inactive)
same,percent of negative control (+Dex),[2],57% (inactive)
same,z-score,[2],-4.11
same,z-score,[3],0.63 (inactive)
same,z-score,[4],-1.59 (inactive)
same,EGFP object count,[5],1.5
same,EGFP/DsRed ratio,[5],0.248 (inactive)
same,fraction signal,[6],-0.004 (inactive)
same,z-score,[7]; [8],-0.792 (inactive)
same,z-score,[7]; [9],-0.375
CS(=O)(=O)CCNCc1nc(-c2ccc3ncnc(Nc4ccc(OCc5cccc(C(F)(F)F)c5)cc4)c3c2)cs1,liver cell % of control,[1],96.4%
same,parasite % of control,[1],93.1% (inactive)
same,percent of negative control (+Dex),[2],91.5% (inactive)
same,z-score,[2],-0.43
same,z-score,[3],-0.1 (inactive)
same,z-score,[4],0.202 (inactive)
same,EGFP object count,[5],4.5
same,EGFP/DsRed ratio,[5],0.116 (inactive)
same,fraction signal,[6],-0.002 (inactive)
same,z-score,[7]; [8],0.123 (inactive)
same,z-score,[7]; [9],-0.291
Cc1cc(O)cc(C)c1/C=C/c1cncc(C(=O)N(C)C)c1,liver cell % of control,[1],97.7%
same,parasite % of control,[1],96.9% (inactive)
same,percent of negative control (+Dex),[2],106% (inactive)
same,z-score,[2],0.005
same,z-score,[3],0.18 (inactive)
same,z-score,[4],0.003 (inactive)
same,EGFP object count,[5],4.5
same,EGFP/DsRed ratio,[5],0.177 (inactive)
same,fraction signal,[6],0.0095 (inactive)
same,z-score,[7]; [8],-0.281 (inactive)
same,z-score,[7]; [9],-0.0339
NS(=O)(=O)c1ccc(-c2ccc3c(NC(=O)C4CC4)n[nH]c3c2)cc1,liver cell % of control,[1],109%
same,parasite % of control,[1],143% (inactive)
same,percent of negative control (+Dex),[2],98.5% (inactive)
same,z-score,[2],0.755
same,z-score,[3],-0.155 (inactive)
same,z-score,[4],0.098 (inactive)
same,EGFP object count,[5],4.5
same,EGFP/DsRed ratio,[5],0.0343 (inactive)
same,fraction signal,[6],-0.0105 (inactive)
same,z-score,[7]; [8],-0.641 (inactive)
same,z-score,[7]; [9],-0.353
Cc1nc(-c2ccccc2)n2nc(NCCCN3CCOCC3)ncc12,liver cell % of control,[1],97.3%
same,parasite % of control,[1],149% (inactive)
same,percent of negative control (+Dex),[2],102% (inactive)
same,z-score,[2],1.35
same,z-score,[3],-0.095 (inactive)
same,z-score,[4],-1.16 (inactive)
same,EGFP object count,[5],4.5
same,EGFP/DsRed ratio,[5],0.201 (inactive)
same,fraction signal,[6],-0.0105 (inactive)
same,z-score,[7]; [8],-0.231 (inactive)
same,z-score,[7]; [9],-0.21
CS(=O)(=O)CCNCc1ccc(-c2ccc3ncnc(Nc4ccc(OCc5ccccc5)c(C(F)(F)F)c4)c3c2)o1,liver cell % of control,[1],107%
same,parasite % of control,[1],128% (inactive)
same,percent of negative control (+Dex),[2],91.5% (inactive)
same,z-score,[2],-0.11
same,z-score,[3],-1.4 (inactive)
same,z-score,[4],0.401 (inactive)
same,EGFP object count,[5],6
same,EGFP/DsRed ratio,[5],0.123 (inactive)
same,fraction signal,[6],-0.0055 (inactive)
same,z-score,[7]; [8],0.000746 (inactive)
same,z-score,[7]; [9],-0.326
O/N=C1/CCc2cc(-c3nc(C4CCNCC4)[nH]c3-c3ccncc3)ccc21,liver cell % of control,[1],105%
same,parasite % of control,[1],174% (inactive)
same,percent of negative control (+Dex),[2],128% (inactive)
same,z-score,[2],0.995
same,z-score,[3],0.24 (inactive)
same,z-score,[4],3.12 (inactive)
same,EGFP object count,[5],1
same,EGFP/DsRed ratio,[5],0.00487 (inactive)
same,fraction signal,[6],0.001 (inactive)
same,z-score,[7]; [8],-1.26 (inactive)
same,z-score,[7]; [9],-0.635
CN(C)CCCn1c(-c2nonc2N)nc2cnccc21,liver cell % of control,[1],105%
same,parasite % of control,[1],124% (inactive)
same,percent of negative control (+Dex),[2],91% (inactive)
same,z-score,[2],0.395
same,z-score,[3],0.105 (inactive)
same,z-score,[4],-0.067 (inactive)
same,EGFP object count,[5],3.5
same,EGFP/DsRed ratio,[5],0.0389 (inactive)
same,fraction signal,[6],-0.0015 (inactive)
same,z-score,[7]; [8],-0.855 (inactive)
same,z-score,[7]; [9],-0.298
Cc1ccc2c(-c3ccnc(Nc4ccccc4)n3)c(-c3ccc(F)cc3)nn2n1,liver cell % of control,[1],152%
same,parasite % of control,[1],12.5% (active)
same,percent of negative control (+Dex),[2],81% (inactive)
same,z-score,[2],-1.78
same,z-score,[3],0.225 (inactive)
same,z-score,[4],-0.658 (inactive)
same,EGFP object count,[5],6
same,EGFP/DsRed ratio,[5],0.152 (inactive)
same,fraction signal,[6],-0.0025 (inactive)
same,z-score,[7]; [8],0.41 (inactive)
same,z-score,[7]; [9],-0.16
NS(=O)(=O)c1ccc(NC2CC(c3ccc(O)c(F)c3)NN2)cc1 (centres undefined),liver cell % of control,[1],113%
same,parasite % of control,[1],139% (inactive)
same,percent of negative control (+Dex),[2],94.5% (inactive)
same,z-score,[2],-0.075
same,z-score,[3],-1.04 (inactive)
same,z-score,[4],-0.229 (inactive)
same,EGFP object count,[5],2.5
same,EGFP/DsRed ratio,[5],0.101 (inactive)
same,fraction signal,[6],0.0025 (inactive)
same,z-score,[7]; [8],-0.752 (inactive)
same,z-score,[7]; [9],-0.137

# Reference: PubChem BioAssay
